PubChem BioAssay (EPA / NIEHS)
Results filed as inconclusive are left out. The source made the active and inactive calls. The calls were made as follows: active = hit-call score of the fitted dose curve at least 0.9, where 1 is the maximum; inconclusive = response in the unintended direction; inactive = score below 0.9.

Each molecule was assayed on organic anion transporter (SLCO1B1), SLCO1B1 (gene 10599) (assay: CLD_SLCO1B1_6hr: CellzDirect (CLD) Gene Expression Assay for organic anion transporter (SLCO1B1) at 6 hours (AID 2283668);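 also: active means mRNA induction above DMSO baseline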).
Protocol: CLD_6hr is a cell-based, multiplexed-readout assay that uses hepatocyte, a human liver primary cell, with measurements taken at 6 hours after chemical dosing in a 96-well plate.CLD_SLCO1B1_6hr is one of 16 assay component(s) measured or calculated from the CLD_6hr assay. It is designed to make measurements of mRNA induction, a form of inducible reporter, as detected with chemiluminescence signals by Quantitative Nuclease Protection Assay (qNPA) technology.Data from the assay component CLD_SLCO1B1_6hr was analyzed at the endpoint, CLD_SLCO1B1_6hr, in the positive analysis fitting direction relative to DMSO as the negative control and baseline of activity. Using a type of inducible reporter, gain-of-signal activity can be used to understand changes in the reporter gene as they relate to the gene SLCO1B1. Furthermore, this assay endpoint can be referred to as a primary readout. To generalize the intended target to other relatable targets, this assay endpoint is annotated to the transporter intended target family, where subfamily is organic anion transporter.
Human hepatocyte cultures were treated daily for two consecutive days with fresh dosing solutions containing appropriate concentrations of the 320 ToxCast chemicals (chemical identities were blinded to CellzDirect and other ToxCast collaborators), vehicle control (0.2% DMSO), and positive control inducers as summarized in Table 1. Due to the large number of treatment groups and chemicals examined, the ToxCast chemicals were divided into two groups (spanning two independent cultures of hepatocytes from separate donor preparations (Hu778: ToxCast plates 1 and 2; Hu776: ToxCast plates 3 and 4). Each preparation of human hepatocyte cultures was treated with respective vehicle control, medium only control, set of six positive controls/reference chemicals for the five hepatic receptor pathways, and a subset of eight of the ToxCast chemicals (indoxacarb, pyrithiobac-sodium, norflurazon, cyhalofop-butyl, methomyl, thiram, acetochlor, and propiconazole). These replicate data, coupled with internal replicates designed within the blinded ToxCast chemical library, provided additional data to evaluate interindividual differences between hepatocyte preparations and their potential impact on chemical profiles.Cell morphology and integrity were evaluated using phase-contrast microscopy as an indicator of hepatocyte cell health (Tyson & Green, 1987). Cultures for each treatment group (i.e., media, vehicle [0.2% DMSO], positive control inducers [multiple concentrations], and the ToxCast chemicals [multiple concentrations]) were observed and cell morphology was assessed relative to vehicle control cultures at each harvest time point (0, 6, 24, or 48 h). […] Images were evaluated at the conclusion of the study to assess changes in cell integrity and account for the effects of chemical exposure on uncharacteristic changes in concentration-dependent gene expression profiles. The results from these determinations of apparent cytotoxicity were annotated (yes/no) alongside the corresponding qNPA data for reference.At the conclusion of each treatment period, hepatocyte cultures (96-well) were washed with 1 volume of HBSS, lysed by addition of 25 ul ArrayPlate lysis buffer (HTG, Tucson, AZ), and 70 ul/well of Denaturation Oil, denatured by incubation at 95C for 10 min, and frozen at approximately -70C until analysis by nuclease protection assay (qNPA) (Roberts et al., 2007). For qNPA analysis, cell lysates were thawed at 50C for approximately 30 min, qNPA probes were added, and samples were incubated at 95C for 10 min to begin the detection process by denaturing the target RNA, dissociating the duplexes and secondary structure hybridization. At the conclusion of the hybridization period, S1 nuclease reagent was added to each sample to digest all nonprotected nucleotides at 50C for 60-90 min. […]
`Cc1nn(-c2cc(NS(C)(=O)=O)c(Cl)cc2Cl)c(=O)n1C(F)F` was tested, and the outcome was “inactive”.
`N#CSCSC#N` was tested, and the outcome was “inactive”.
`CSc1nc(NC(C)C)nc(NC(C)C)n1` was tested, and the outcome was “inactive”.
With `Cc1ccn2nc(S(=O)(=O)Nc3c(F)cccc3F)nc2n1` the outcome was “inactive”.
For `CCC(CC)Nc1c([N+](=O)[O-])cc(C)c(C)c1[N+](=O)[O-]`, the outcome was “inactive”.
For `CCCOCC(=Nc1ccc(Cl)cc1C(F)(F)F)n1ccnc1`, the outcome was “inactive”.
For `CNC(=O)ON=C(SC)C(=O)N(C)C`, the outcome was “inactive”.
In the case of `CCOP(=O)(SC(C)CC)N1CCSC1=O` (configuration not stated), the outcome is reported as “inactive”.
With `CCCSP(=O)(OCC)Oc1ccc(Br)cc1Cl` (configuration not stated) the outcome was “inactive”.
With `COc1ccc(C(=CC(=O)N2CCOCC2)c2ccc(Cl)cc2)cc1OC` the outcome was “inactive”.
For `CC(COc1ccc(Oc2ccccc2)cc1)Oc1ccccn1` (configuration not stated), the outcome was “inactive”.
In the case of `CCOP(=O)(OCC)Oc1cc(C)nc(C(C)C)n1`, the outcome is reported as “inactive”.
With `O=[N+]([O-])c1cc(C(F)(F)F)c(Cl)c([N+](=O)[O-])c1Nc1ncc(C(F)(F)F)cc1Cl` the outcome was “inactive”.
`CSc1nnc(C(C)(C)C)c(=O)n1N` was tested, and the outcome was “inactive”.
In the case of `COP(=O)(NC(C)=O)SC` (configuration not stated), the outcome is reported as “inactive”.
In the case of `CCc1cccc(CC)c1N(COC)C(=O)CCl`, the outcome is reported as “inactive”.
With `CCC(=NOC/C=C/Cl)C1=C(O)CC(C2CCOCC2)CC1=O` (configuration not stated) the outcome was “inactive”.
With `CCCSP(=O)(OCC)SCCC` the outcome was “inactive”.
For `CCOP(=S)(OCC)OC(Cl)C(Cl)(Cl)Cl` (configuration not stated), the outcome was “inactive”.
`CCOP(=S)(Oc1cnc(C(C)(C)C)nc1)OC(C)C` (configuration not stated) was tested, and the outcome was “inactive”.
`CCCCOC(=O)c1ccccc1C(=O)O` was tested, and the outcome was “inactive”.
With `CCOP(=O)(NC(C)C)Oc1ccc(SC)c(C)c1` (configuration not stated) the outcome was “inactive”.
`C=C(C)[C@H]1Cc2c(ccc3c2O[C@@H]2COc4cc(OC)c(OC)cc4[C@@H]2C3=O)O1` was tested, and the outcome was “inactive”.
`C#CCC1=C(C)C(OC(=O)C2C(C=C(C)C)C2(C)C)CC1=O` (configuration not stated) was tested, and the outcome was “inactive”.
For `CC(C)N(C(=O)SCC(Cl)=C(Cl)Cl)C(C)C`, the outcome was “inactive”.
With `COP(=O)(OC)C(O)C(Cl)(Cl)Cl` (configuration not stated) the outcome was “inactive”.
For `COP(=O)(OC)OC(Br)C(Cl)(Cl)Br` (configuration not stated), the outcome was “inactive”.
In the case of `CCCOc1nn(C(=O)NS(=O)(=O)c2ccccc2C(=O)OC)c(=O)n1C`, the outcome is reported as “inactive”.
For `S=C1NCCN1`, the outcome was “inactive”.
`CCc1cnc(C2=NC(C)(C(C)C)C(=O)N2)c(C(=O)O)c1` (configuration not stated) was tested, and the outcome was “inactive”.
With `CCOP(=S)(OCC)Oc1cc(C)nc(C(C)C)n1` the outcome was “inactive”.
In the case of `C[Si](Cn1cncn1)(c1ccc(F)cc1)c1ccc(F)cc1`, the outcome is reported as “inactive”.
`CON=C(C(=O)OC)c1ccccc1CON=C(C)c1cccc(C(F)(F)F)c1` was tested, and the outcome was “inactive”.
For `CC1=NNC(=O)N(/N=C/c2cccnc2)C1`, the outcome was “inactive”.
In the case of `CC[C@H](C)[C@H]1O[C@]2(C=C[C@@H]1C)C[C@@H]1C[C@@H](C/C=C(\C)[C@@H](O[C@H]3C[C@H](OC)[C@@H](O[C@H]4C[C@H](OC)[C@@H](NC)[C@H](C)O4)[C@H](C)O3)[C@@H](C)/C=C/C=C3\CO[C@@H]4[C@H](O)C(C)=C[C@@H](C(=O)O1)[C@]34O)O2`, the AC50 is reported as 30.7 µM (active).
In the case of `O=c1ccc(=O)[nH][nH]1`, the outcome is reported as “inactive”.
For `CC(=NC#N)N(C)Cc1ccc(Cl)nc1`, the outcome was “inactive”.
